# Reference: PubChem BioAssay (Tox21)
# “And” between values parts separate entries of the source, which are not always exact repeats. Equal values may be shown once. Records with an inconclusive call do not appear. A call without a number means that no potency is given here. A number with no mark means an inactive call. The source made the active and inactive calls. Unless noted, the call rests on the fitted dose curve; in most records, active means well fitted curve in the direction sought with a large enough effect in the repeat runs; inconclusive means weak or mixed curves; inactive means no such curve, though single readings can be large; an effect the other way counts as inactive or inconclusive.
# Legend:
# [1] = target: Luciferin 4-monooxygenase (Photinus pyralis) (UniProt P08659); experiment: qHTS assay to identify small molecule inhibitors of firefly luciferase (AID 1224835); further: nearly all actives have a fitted effect of over 25% in size; further: potency means the concentration at half of the fitted maximal effect
# Procedure, shortened: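 Inhibition of purified Photinus luciferase is measured by luminescence. Substrate levels (D-luciferin, ATP) sit at their KM values. Each compound is tested in a concentration series.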
# [2] = qHTS assay to identify small molecule agonists of the constitutive androstane receptor (CAR) signaling pathway - cell viability counter screen (AID 1224836); further: nearly all actives have a fitted effect of over 45% in size; further: potency means the concentration at half of the fitted maximal effect
# Procedure, shortened: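 HepG2-CYP2B6-hCAR, 2500 cells/well, 4 h pre-incubation; cpd 15 conc + PK11195 0.75 uM final; 23 h, 37 C/5% CO2; CellTiter-Fluor, fluorescence.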
# [3] = qHTS assay to identify small molecule antagonists of the constitutive androstane receptor (CAR) signaling pathway - cell viability counter screen (AID 1224837); further: nearly all actives have a fitted effect of over 45% in size; further: potency means the concentration at half of the fitted maximal effect; on activity change, negative = cytotoxicity: series mostly up to about 92 µM
# Procedure, shortened: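 In quantitative HTS format, compounds at 15 concentrations were applied to HepG2 cells double-transfected with hCAR and CYP2B6-2.2kb under 50 nM CITCO stimulation; live-cell protease activity was read after 23 hr via CellTiter-Fluor.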
# [4] = target: Nuclear receptor subfamily 1 group I member 3 (Homo sapiens) (UniProt Q14994); experiment: qHTS assay to identify small molecule antagonists of the constitutive androstane receptor (CAR) signaling pathway (AID 1224838); further: nearly all actives have a fitted effect of over 40% in size; further: potency means the concentration at half of the fitted maximal effect
# Procedure, shortened: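 CITCO-stimulated (50 nM final) HepG2 cells stably transfected with hCAR and CYP2B6-2.2kb luciferase were exposed to compounds at 15 concentrations for 24 h at 37 C/5% CO2. A luciferase reagent was added and luminescence recorded after 30 min.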
# [5] = target: Nuclear receptor subfamily 1 group I member 3 (Homo sapiens) (UniProt Q14994); experiment: qHTS assay to identify small molecule agonists of the constitutive androstane receptor (CAR) signaling pathway (AID 1224839); further: nearly all actives have a fitted effect of over 15% in size; further: potency means the concentration at half of the fitted maximal effect;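 on activation: HepG2 cells stably carrying human CAR and a CYP2B6 luciferase reporter; series mostly up to about 92 µM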
# Procedure, shortened: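 HepG2-CYP2B6-hCAR cells, 2500/well, 4 h pre-incubation; compounds 15 conc.; PK11195 0.75 uM final; 24 h, 37 C/5% CO2; ONE-Glo luciferase read.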
# [6] = qHTS assay to identify small molecule agonists of the estrogen related receptor signaling pathway with the pleiotropic PPARgamma coactivator (PGC) from Tox21 10K library (AID 1224842); further: nearly all actives have a fitted effect of over 15% in size
# Procedure, shortened: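 Luminescence from One-Glo (30 min, room temperature) measured after PGC/ERR cells had 18 h at 37 C with pinned compound (23 nL in DMSO). Cells had been seeded at 2,000 per well and pre-incubated 6 h.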
# [7] = target: Thyrotropin receptor (Homo sapiens) (UniProt P16473); experiment: qHTS assay to identify small molecule agonists of the thyroid stimulating hormone receptor (TSHR) signaling pathway (AID 1224843; calls by dose curve; further: nearly all actives have a fitted effect of over 45% in size; further: potency means the concentration at half of the fitted maximal effect)
# Procedure, shortened: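 A cell-based cAMP HTRF format was run in TSHR-transfected HEK293 cells, 800 per well. Treatment: 30 min, room temperature. Detection: 1 h with labelled cAMP and anti-cAMP cryptate. Concentration-response over 15 points, three replicates.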
# [8] = qHTS assay to identify small molecule antagonists of the estrogen related receptor signaling pathway with the pleiotropic PPARgamma coactivator (PGC) from Tox21 10K library - cell viability counter screen (AID 1224840; active means well fitted cell-killing curve with a large enough effect in the repeat runs, not every such curve was filed as active; further: nearly all actives have a fitted effect of over 40% in size; further: potency means the concentration at half of the fitted maximal effect)
# Procedure, shortened: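 Viability counter screen, PGC/ERR cells: 17.5 h compound exposure at 37 C, CellTiter-Fluor fluorescence endpoint.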
# [9] = qHTS assay to identify small molecule agonists of the hypoxia (HIF-1) signaling pathway - cell viability counter screen (AID 1224844; calls by dose curve; further: nearly all actives have a fitted effect of over 50% in size; further: potency means the concentration at half of the fitted maximal effect)
# Procedure, shortened: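 Same wells as the HIF-1 reporter screen; ME-180 cells carrying HRE-bla, 17 hr treatment at 37C; CellTiter-Glo luminescence read after 30 min at room temperature.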
# [10] = qHTS assay to identify small molecule antagonists of the estrogen related receptor signaling pathway with the pleiotropic PPARgamma coactivator (PGC) from Tox21 10K library (AID 1224841; call rule not given here; further: actives are mostly falling curves and most rising ones were filed inactive; nearly all actives have a fitted effect of over 50% in size; further: potency means the concentration at half of the fitted maximal effect)
# Procedure, shortened: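 In the PGC/ERR line, DMSO solutions of test chemicals are pin-delivered to 2,000 cells/well six hours after dispensing. Following eighteen hours' incubation, One-Glo reagent is added and luminescence recorded.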
# Thyrotropin receptor (Homo sapiens), sequence (P16473 whole entry, looked up): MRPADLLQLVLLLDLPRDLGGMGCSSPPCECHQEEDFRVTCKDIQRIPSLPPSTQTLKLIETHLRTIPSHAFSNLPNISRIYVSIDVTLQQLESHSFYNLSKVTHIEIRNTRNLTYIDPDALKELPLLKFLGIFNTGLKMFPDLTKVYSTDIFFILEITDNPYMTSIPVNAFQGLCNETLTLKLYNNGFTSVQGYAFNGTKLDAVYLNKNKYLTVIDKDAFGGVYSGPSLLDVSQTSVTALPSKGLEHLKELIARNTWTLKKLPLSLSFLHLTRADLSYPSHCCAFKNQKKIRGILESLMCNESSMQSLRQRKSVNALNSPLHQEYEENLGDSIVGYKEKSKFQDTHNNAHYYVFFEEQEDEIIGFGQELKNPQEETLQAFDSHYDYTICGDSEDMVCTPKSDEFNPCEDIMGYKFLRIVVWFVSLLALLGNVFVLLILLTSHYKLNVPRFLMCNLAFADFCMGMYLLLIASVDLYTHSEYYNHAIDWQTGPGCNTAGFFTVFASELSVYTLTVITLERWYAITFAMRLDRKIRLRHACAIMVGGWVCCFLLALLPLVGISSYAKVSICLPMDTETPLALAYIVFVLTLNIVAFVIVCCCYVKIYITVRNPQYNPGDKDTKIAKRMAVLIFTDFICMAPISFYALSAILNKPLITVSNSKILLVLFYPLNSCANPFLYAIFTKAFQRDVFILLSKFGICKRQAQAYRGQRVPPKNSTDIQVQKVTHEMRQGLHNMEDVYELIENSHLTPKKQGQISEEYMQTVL
# Nuclear receptor subfamily 1 group I member 3 (Homo sapiens), sequence (Q14994 whole entry, looked up): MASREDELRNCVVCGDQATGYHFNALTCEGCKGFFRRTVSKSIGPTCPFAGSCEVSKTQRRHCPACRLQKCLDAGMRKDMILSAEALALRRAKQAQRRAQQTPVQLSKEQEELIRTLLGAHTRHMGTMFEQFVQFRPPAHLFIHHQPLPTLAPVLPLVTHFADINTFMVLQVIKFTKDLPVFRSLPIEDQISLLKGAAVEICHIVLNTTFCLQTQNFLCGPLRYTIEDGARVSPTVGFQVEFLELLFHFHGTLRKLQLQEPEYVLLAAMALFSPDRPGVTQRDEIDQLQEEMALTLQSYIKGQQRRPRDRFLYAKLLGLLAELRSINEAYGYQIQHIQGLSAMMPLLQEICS
# Luciferin 4-monooxygenase (Photinus pyralis), sequence (P08659 whole entry, looked up): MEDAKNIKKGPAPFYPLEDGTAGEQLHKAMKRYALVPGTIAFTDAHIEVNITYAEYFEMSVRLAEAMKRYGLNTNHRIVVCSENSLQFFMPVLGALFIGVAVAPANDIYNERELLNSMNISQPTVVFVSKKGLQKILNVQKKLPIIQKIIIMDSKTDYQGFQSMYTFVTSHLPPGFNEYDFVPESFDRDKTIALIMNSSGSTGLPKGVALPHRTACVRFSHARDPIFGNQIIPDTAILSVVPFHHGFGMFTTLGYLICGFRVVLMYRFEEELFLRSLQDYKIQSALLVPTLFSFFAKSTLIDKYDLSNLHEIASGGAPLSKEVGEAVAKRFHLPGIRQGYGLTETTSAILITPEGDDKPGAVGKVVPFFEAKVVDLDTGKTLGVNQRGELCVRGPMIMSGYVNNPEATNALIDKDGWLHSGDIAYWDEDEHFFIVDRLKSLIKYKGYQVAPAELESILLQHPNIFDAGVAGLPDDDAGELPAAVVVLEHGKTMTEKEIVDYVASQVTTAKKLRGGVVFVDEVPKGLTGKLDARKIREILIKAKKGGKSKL
SMILES,Potency [1],Potency [2],Potency [3],Potency [4],Potency [5],Potency [6],Potency [7],Potency [8],Potency [9],Potency [10],activation [5],activation [6],activation [7],"activity change, negative = cytotoxicity [9]"
O=C(N/N=C/c1ccccc1O)c1ccncc1,27.5 µM (active),inactive,inactive,inactive,inactive,inactive,inactive,,,,,,,
Fc1ccc([C@@H]2CCNC[C@H]2COc2ccc3c(c2)OCO3)cc1,inactive,inactive,inactive,inactive,inactive,,,inactive,inactive,,,,,
CCc1cc(Cc2cc(CC)c(N)c(CC)c2)cc(CC)c1N,inactive,inactive,inactive,inactive,4.86 µM (active),inactive,,,inactive,,,,,
Cc1c(C)c2c(c(C)c1O)CCC(C)(COc1ccc(CC3SC(=O)NC3=O)cc1)O2 (centres undefined),inactive,inactive,inactive,inactive,inactive,,inactive,inactive,inactive,,,,,
NNc1nc(-c2ccccc2)cs1,32.6 µM (active),inactive,inactive,inactive,49.9 µM (active),inactive,inactive,,,inactive,,,,
CN(C)c1ccc(C2(c3ccc(N(C)C)cc3)OC(=O)c3cc(N(C)C)ccc32)cc1,inactive,inactive,inactive,inactive,inactive,inactive,inactive,,,,,,,
C[n+]1cc2c3c(ccc2c2ccc4cc5c(cc4c21)OCO5)OCO3,6.74 µM (active),2.91 µM (active),2.59 µM (active),2.91 µM (active),,,,,2.61 µM (active),7.3 µM (active),-21.2% [at 19 µM],-34.9% [at 19 µM],-8.77% [at 19 µM],
Cn1cc(C(=O)[C@@H]2CCc3nc[nH]c3C2)c2ccccc21,inactive,inactive,inactive,inactive,inactive,inactive,inactive,,inactive,,,,,
O=C(Nc1ccc(Oc2ccc(Cl)cc2)c(Cl)c1)c1cc(I)cc(I)c1O,inactive,inactive,inactive,inactive,inactive,inactive,inactive,,,,,,,
Cc1ccc(O)c(C(C)(C)C)c1,inactive,inactive,inactive,inactive,inactive,,inactive,,inactive,,,,,
CCCCCCCCCCCCCC[P+](CCCC)(CCCC)CCCC (tested in a mixture with another compound),inactive,19.4 µM (active),19.4 µM (active),17.3 µM (active),inactive,,inactive,,15.6 µM (active),,,,,
CCOc1ccc2nc3cc(N)ccc3c(N)c2c1,inactive,inactive,inactive,2.66 µM (active),inactive,,inactive,,,,,,,
O=c1cccccc1O,inactive,inactive,inactive,inactive,inactive,,inactive,,,,,,,
COc1cc(/C=C/C(=O)O[C@H]2CC[C@]34C[C@]35CC[C@]3(C)[C@@H]([C@H](C)CCC=C(C)C)CC[C@@]3(C)[C@@H]5CC[C@H]4C2(C)C)ccc1O,inactive,inactive,inactive,inactive,inactive,inactive,,,,inactive,,,,
Cc1[nH]nc2c1N=C(c1ccccc1Cl)c1cc([N+](=O)[O-])ccc1N2,63.3 µM (active),27.3 µM (active),21.7 µM (active),7.7 µM (active),inactive,,inactive,34.4 µM (active),,,,,,
CCCN(CCC)C(=O)C(CCC(=O)OCCCN1CCN(CCOC(=O)Cc2c(C)n(C(=O)c3ccc(Cl)cc3)c3ccc(OC)cc23)CC1)NC(=O)c1ccccc1 (centres undefined),inactive,23.7 µM (active),26.6 µM (active),inactive,inactive,inactive,inactive,,19 µM (active),,,,,
Cc1cc(CCN2CCN(c3nsc4ccccc34)CC2)cc2c1NC(=O)CC2(C)C,inactive,48.6 µM (active),54.5 µM (active),inactive,21.7 µM (active),inactive,,,38.9 µM (active),,,,,
[Cl][Bi]([Cl])([c]1ccccc1)([c]1ccccc1)[c]1ccccc1,12.6 µM (active),21.6 µM (active),19.2 µM (active),12.1 µM (active),inactive,,2.16 µM (active),6.08 µM (active),19.4 µM (active),,,,,
CCN1/C(=C/C=C/c2sc3ccccc3[n+]2CC)Sc2ccccc21,9.52 µM (active),13 µM (active),11.6 µM (active),14.6 µM (active),,,,,,,-9.24% [at 19 µM],-14.5% [at 19 µM],1.82% [at 19 µM],19.1% [at 15.8 µM]
O=C(c1ccc(O)cc1O)c1ccc(O)cc1O,40 µM (active) and 44.8 µM (active),inactive,inactive,inactive,inactive,,inactive,inactive,inactive,,,,,
CCCCN(CCCC)C(=O)N(CCCC)CCCC,inactive,inactive,inactive,inactive,30.6 µM (active),,,inactive,inactive,,,,,
C/C(=C(/OCCOc1ccc(Cl)cc1)c1ccc(Cl)cc1Cl)n1ccnc1,inactive,inactive,inactive,inactive,inactive,,inactive,inactive,,,,,,
Cc1cc2c(cc1C(F)(F)F)N(C(=O)Nc1ccc(Oc3cccnc3C)nc1)CC2,inactive,inactive,inactive,inactive,inactive,inactive,,,,,,,,
Nc1c(Cl)cc(Cl)cc1Cl,inactive,inactive,inactive,inactive,inactive,,inactive,inactive,,,,,,
